Results filed as inconclusive are left out. Calls of active or inactive are those of the source. Calls come from the whole dose curve; as a rule, active = well fitted activation curve with a large enough effect; inconclusive = small, poorly fitted or top-dose-only effect, or another doubt; inactive = no such curve, though single readings can be large or run the other way.
experiment: Cell Proliferation Assay against the TMD8 Cell Line (Caspase readout at 8 hrs) (AID 651713); conditions: TMD8 lymphoma cells, caspase activation luminescence; series mostly up to 46.1 µM; caspase activation: at the top concentration
Description: One class of targeted therapeutics showing early clinical success in killing of ABC DLBCL lines are small molecule inhibitors of the Bruton tyrosine kinase (BTK) 11. Thus, we chose to investigate what additional compounds, if any, would synergize with the BTK inhibitor Ibrutinib (PCI-32765).
Prior to any combination assays, using an NCATS developed oncology compound library called the Mechanism of Interrogation Plate (MIPE), two well studied ABC DLBCL lines (TMD8 and HBL1) were screened using a cell viability assay (CellTiterGlo) and a 12-point titration series for each single agent. These initial experiments offered insight into the concentration range that offered the best coverage of activity and non-activity to assure relevant data is generated. In addition to the viability signature associated with this library, we examined the apoptotic response of each agent versus the TMD8 line as judged by caspase 3/7 activation. Activity was assayed at both 8 and 16 hour time-points to gain an appreciation of which agents induced an apoptotic response in a reasonable timeframe from a therapeutic exposure perspective. MIPE was also assayed for single agent viability in a human mesenchymal stem cell (hMSC) line as a surrogate of each library members potential therapeutic index.
The combination plates were then generated by choosing 20 of the best compounds from this single agent screen and plated in the presence of the BTK inhibitor. The first analysis was carried out using 6x6 dose response blocks for each of the 20 compounds. […] In addition to the cell viability assay, the parallel caspase 3/7 activation and viability in hMSC assays were carried out in the 10x10 format.
A total of 500 log growing TMD8 cells are seeded per well in 5 uL of a RPMI with glutamine (or Glutamax), without phenol red plus 5% FBS and 1X Pen/Strep into 1536 -solid white high base tissue culture treated Greiner One Bio Plates (789173-F) using a multidrop combi dispenser and a small sterile cassette. Compounds and controls totaling 23nL per well (negative control DMSO and positive control 9.2 uM Bortezomib-final) are immediately added to the plates using a 1536 head pin tool from Kalypsys. The plates are then covered with stainless steel gasket lids from Kalypsys and incubated for either 8 hours at 37C under 95% relative humidity with 5% CO2. After the desired incubation time, the plates are removed and allowed to reach room temperature before 3 uL of the Caspase Glo reagent (Promega) is added using an Aurora Flying Reagent Dispenser Bioraptor. The plates are then spun at 1000 rpms to remove bubbles and incubated for 15 minutes at room temperature before read on a ViewLux using a luminescent filter with a 10 second exposure. The relative luciferase units are used to calculated percent activity using DMSO as 0% and Bortezomib as 100%.

SMILES	caspase activation
CS(=O)(=O)c1cccc(CNc2nc(Nc3ccc4c(c3)CCC(=O)N4)ncc2C(F)(F)F)c1	-2.35% (inactive)
COc1ccc(-c2oc3cc(OC)ccc3c2C(=O)c2ccc(C#N)cc2)cc1	-17% (inactive)
CCOC(=O)C1=C[C@@]2(CC)CCCN3CCc4c(n1c1ccccc41)[C@H]32	-55% [at 29.8 µM] (inactive)
Cc1cc(SCc2sc(-c3ccc(C(F)(F)F)cc3)nc2C)ccc1OCC(=O)O	-3.71% (inactive)
CNC(=O)c1ccccc1Sc1ccc2c(/C=C/c3ccccn3)n[nH]c2c1	-37.5% (inactive)
CS(=O)(=O)Oc1ccc2c(NC(N)=O)c(C(=O)c3ccc(Cl)cc3Cl)oc2c1	8.73% (inactive)
CCC(C)N(C)C(=O)c1cc2ccccc2c(-c2ccccc2Cl)n1 (stereo not given)	-39.5% (inactive)
CNC(=O)c1ccc(C)c(-n2c(C)cc(OCc3ccc(F)cc3F)c(Br)c2=O)c1	-8.08% (inactive)
OC(CN1CCC(Cc2ccc(F)cc2)CC1)c1ccc(Cl)cc1 (stereo not given)	-19.5% (inactive)
COc1nc(-c2ccc3c(c2)OCO3)n(-c2ccc(NC(=O)CSc3ccccc3)cc2)n1	-8.69% (inactive)
COc1ccc(-c2ccc3c(N4CCOC[C@H]4C)nc(N4CCOC[C@H]4C)nc3n2)cc1CO	12.7% (inactive)
CC1(C)SCCN(S(=O)(=O)c2ccc(OCC#CCO)cc2)[C@@H]1C(=O)NO	6.72% (inactive)
CCN(CC)CCCC(C)Nc1nc(C)cc(Nc2ccc3nc(C)cc(N)c3c2)n1 (stereo not given)	-21.4% (inactive)
CC(=O)NC(C)c1ccc(Oc2ccc(OC(C)C)cc2)cc1 (stereo not given)	9.84% (inactive)
Cn1cc(-c2ccc3nnc(C(F)(F)c4ccc5ncccc5c4)n3n2)cn1	-3.64% (inactive)
CN(C(=O)c1ccc(F)cc1C(F)(F)F)C1CCN(c2nnc(-c3ccnn3C)c3ccccc23)CC1	15.9% (inactive)
COc1cc2nccc(Oc3ccc(NC(=O)NC4CC4)c(Cl)c3)c2cc1C(N)=O	28.2% (inactive)
O=C1CCCC2=C1C(c1[nH]ncc1Cl)N=C(Nc1nc3ccccc3o1)N2 (stereo not given)	14.8% (inactive)
CN(C)c1ccc(Nc2nc(N)n(C(=O)c3c(F)cccc3F)n2)cc1	13.1% (inactive)
Cc1oncc1C(=O)Nc1ccc(C(F)(F)F)cc1	-50.5% (inactive)

SMILES	caspase activation
Cc1ccc(-n2nc(C(C)(C)C)cc2NC(=O)Nc2ccc(OCCN3CCOCC3)c3ccccc23)cc1	5.69% (inactive)
COCCNCCCn1c(C(=O)CF)c(-c2ccc(C)cc2)c2c(N)ncnc21	8.63% (inactive)
Cc1cnc(Nc2ccc(OCCN3CCCC3)cc2)nc1Nc1cccc(S(=O)(=O)NC(C)(C)C)c1	11.6% (inactive)
O=C1[C@H](Cc2ccc(O)cc2)N2C(=O)CCN(C(=O)NCc3ccccc3)[C@H]2CN1Cc1cccc2ccccc12	18.2% (inactive)
Nc1nc2ccc(OC(F)(F)F)cc2s1	-33.1% (inactive)
Cc1c(CCOc2ccc(C(=O)O)cc2)c2cc(Cl)ccc2n1C(c1ccccc1)c1ccccc1	-4.41% (inactive)
COc1ccc(-c2ccc3c(N4CCOCC4)nc(N4C[C@@H](C)O[C@@H](C)C4)nc3n2)cc1CO	23.3% (inactive)
CCn1c(-c2nonc2N)nc2cnc(Oc3cccc(NC(=O)c4ccc(OCCN5CCOCC5)cc4)c3)cc21	17.1% (inactive)
CS(=O)(=O)c1ccc(C(=O)Nc2ccc(Cl)c(-c3ccccn3)c2)c(Cl)c1	3.07% (inactive)
Nc1cccc(S(=O)(=O)N2CCCN(S(=O)(=O)c3ccc4c(c3)OCCO4)CC2)c1	-20% (inactive)
Cc1[nH]c(=O)c(C#N)cc1-c1ccc2nccn2c1	24.2% (inactive)
Cc1ccc2c(c1)C(=O)[C@@]1(O)CCN(c3ccccc3)C1=N2	-9.63% (inactive)
O=C(OCC#CCSc1nnc(-c2ccc3ccccc3c2)o1)c1cc2ccccc2s1	-16.5% (inactive)
CCC(=O)N[C@H]1CC[C@H](C(=O)N(C)c2ccc(-c3nc4ccccc4o3)cc2)C1	6.53% (inactive)
NC(=O)C1CCCc2c1[nH]c1ccc(Cl)cc21 (stereo not given)	-2.91% (inactive)
COc1cc2c(cc1OC)CN(CCc1ccc(NC(=O)c3cccc4c(=O)c5cccc(OC)c5[nH]c34)cc1)CC2	-29.5% (inactive)
Cc1n[nH]c(C)c1Cc1sc2c(c1C(=O)N1C[C@H](O)CO1)c(=O)n(C)c(=O)n2CC(C)C	10.9% (inactive)
CCOc1cc(C(=O)Nc2ccc(Cl)c(-c3nc4ccccc4[nH]3)c2)cc(OCC)c1OCC	3.55% (inactive)
CCCc1nc2c(C)cc(-c3nc4ccccc4n3C)cc2n1Cc1ccc(-c2ccccc2C(=O)O)cc1	-7.19% (inactive)
CC(C)(C)OC(=O)CN(Cc1ccc(Cl)cc1)Cc1ccc([N+](=O)[O-])s1	-5.79% (inactive)
